Measurements reported in ChEMBL document CHEMBL3988442, “University of Dundee, Small-Polar-MMV Screening Library” (2021).
For some assays here: Results with a measured potency or affinity are listed apart.

Columns and labels:
Set-up in all cases: scale not given: direction of the effect not stated beside the values
[1] = molecular target: Protein translocase subunit SecA (Escherichia coli (strain K12)) (UniProt P10408); assay: Assay to Identify E. coli SecA ATPase Inhibitors; type: functional; conditions: 30 µM
Chain of Protein translocase subunit SecA (Escherichia coli (strain K12)) (P10408 whole entry): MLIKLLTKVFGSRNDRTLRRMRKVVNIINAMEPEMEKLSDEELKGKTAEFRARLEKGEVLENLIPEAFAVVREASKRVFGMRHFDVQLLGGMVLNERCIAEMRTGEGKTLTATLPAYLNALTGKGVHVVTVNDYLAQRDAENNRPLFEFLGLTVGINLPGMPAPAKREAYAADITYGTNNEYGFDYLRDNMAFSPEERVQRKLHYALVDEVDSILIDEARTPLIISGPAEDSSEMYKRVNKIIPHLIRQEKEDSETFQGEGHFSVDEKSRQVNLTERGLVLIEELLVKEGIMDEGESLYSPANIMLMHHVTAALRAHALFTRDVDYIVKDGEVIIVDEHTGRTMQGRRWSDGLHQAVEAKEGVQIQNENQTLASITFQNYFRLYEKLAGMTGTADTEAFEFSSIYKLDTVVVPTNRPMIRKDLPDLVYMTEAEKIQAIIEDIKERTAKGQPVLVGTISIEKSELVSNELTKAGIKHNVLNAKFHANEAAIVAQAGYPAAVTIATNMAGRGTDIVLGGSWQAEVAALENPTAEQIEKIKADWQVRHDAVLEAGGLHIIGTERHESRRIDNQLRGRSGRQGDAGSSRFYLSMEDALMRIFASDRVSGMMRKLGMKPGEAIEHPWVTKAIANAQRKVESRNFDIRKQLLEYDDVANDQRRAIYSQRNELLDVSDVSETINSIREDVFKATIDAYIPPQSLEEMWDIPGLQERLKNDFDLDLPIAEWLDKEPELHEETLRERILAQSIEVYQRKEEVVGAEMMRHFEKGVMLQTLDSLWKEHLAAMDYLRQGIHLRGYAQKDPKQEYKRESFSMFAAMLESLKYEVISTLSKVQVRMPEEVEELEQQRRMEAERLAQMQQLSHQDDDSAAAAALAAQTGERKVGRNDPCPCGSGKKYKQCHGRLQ

[2] = molecular target: T1, Ubiquitin-activating enzyme e1, putative (Leishmania donovani (strain BPK282A1)) (UniProt E9BSI1); assay: Leishmania donovani Ubiquitin Activating Enzyme (LdE1); type: functional; conditions: 30 µM
T1 sequence (whole entry): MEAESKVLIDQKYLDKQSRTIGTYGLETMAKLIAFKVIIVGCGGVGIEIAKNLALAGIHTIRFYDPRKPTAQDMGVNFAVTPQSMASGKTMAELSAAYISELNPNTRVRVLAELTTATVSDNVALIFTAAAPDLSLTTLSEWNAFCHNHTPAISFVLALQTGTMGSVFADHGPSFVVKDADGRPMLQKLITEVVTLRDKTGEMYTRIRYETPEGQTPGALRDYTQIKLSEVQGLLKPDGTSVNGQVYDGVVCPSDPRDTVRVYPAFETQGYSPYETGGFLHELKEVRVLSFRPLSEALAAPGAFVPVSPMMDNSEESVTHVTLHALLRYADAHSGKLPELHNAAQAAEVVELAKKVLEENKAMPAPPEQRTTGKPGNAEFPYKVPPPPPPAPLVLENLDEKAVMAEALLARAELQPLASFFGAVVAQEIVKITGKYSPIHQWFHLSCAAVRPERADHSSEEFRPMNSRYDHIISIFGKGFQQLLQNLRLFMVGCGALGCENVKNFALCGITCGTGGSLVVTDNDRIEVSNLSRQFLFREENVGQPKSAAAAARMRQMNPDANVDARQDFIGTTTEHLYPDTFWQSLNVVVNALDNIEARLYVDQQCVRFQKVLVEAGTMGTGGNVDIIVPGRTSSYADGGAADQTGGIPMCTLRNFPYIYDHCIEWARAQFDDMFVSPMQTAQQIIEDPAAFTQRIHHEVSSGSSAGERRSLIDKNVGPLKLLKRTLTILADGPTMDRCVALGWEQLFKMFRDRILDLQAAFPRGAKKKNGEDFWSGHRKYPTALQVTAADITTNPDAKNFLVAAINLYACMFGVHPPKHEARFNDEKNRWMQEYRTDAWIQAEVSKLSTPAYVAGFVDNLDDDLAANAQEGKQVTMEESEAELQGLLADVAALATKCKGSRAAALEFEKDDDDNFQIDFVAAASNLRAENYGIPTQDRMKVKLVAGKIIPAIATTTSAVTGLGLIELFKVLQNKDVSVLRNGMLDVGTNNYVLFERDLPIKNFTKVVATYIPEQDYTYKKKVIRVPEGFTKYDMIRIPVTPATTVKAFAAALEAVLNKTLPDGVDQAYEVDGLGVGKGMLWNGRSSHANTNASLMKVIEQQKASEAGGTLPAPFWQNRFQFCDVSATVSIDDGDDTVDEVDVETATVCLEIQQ

[3] = molecular target: AMP-activated protein kinase, AMPK (Homo sapiens) (UniProt P54646+O43741+P54619+Q9UGJ0+Q9Y478+Q13131+Q9UGI9); assay: AMP-dependent Kinase enzyme assay. An in vitro enzyme assay that detects ADP turnover that is directly proportional to AMPK activity. This uses naive AMPK that is activated during the assay with MK-8722; type: functional; conditions: 30 µM
[4] = molecular target: Sialic acid-binding Ig-like lectin 9 (Homo sapiens) (UniProt Q9Y336); assay: Hs-Siglec9 ALPHAscreen SOP 20170721; conditions: 10 µM
Chain of Sialic acid-binding Ig-like lectin 9 (Homo sapiens) (Q9Y336 whole entry): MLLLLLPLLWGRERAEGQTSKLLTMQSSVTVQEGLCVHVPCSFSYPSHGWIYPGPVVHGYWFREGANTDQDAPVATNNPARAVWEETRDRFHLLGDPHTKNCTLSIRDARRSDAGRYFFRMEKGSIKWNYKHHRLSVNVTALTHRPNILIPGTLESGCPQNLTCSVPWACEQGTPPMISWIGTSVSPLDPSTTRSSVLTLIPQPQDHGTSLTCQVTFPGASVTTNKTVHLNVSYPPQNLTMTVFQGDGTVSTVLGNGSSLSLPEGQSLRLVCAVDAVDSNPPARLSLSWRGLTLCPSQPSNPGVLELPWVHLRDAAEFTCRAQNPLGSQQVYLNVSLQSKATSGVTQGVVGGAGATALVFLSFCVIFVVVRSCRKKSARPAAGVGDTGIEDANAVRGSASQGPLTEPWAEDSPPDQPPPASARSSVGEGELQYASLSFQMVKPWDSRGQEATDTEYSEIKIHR

[5] = tested on: Trypanosoma cruzi; assay: Trypanosoma cruzi phosphomannomutase and mannose-1-phosphate guanylyltransferase assay; type: functional; conditions: 10 µM
[6] = molecular target: T2, Arginase-2, mitochondrial (Homo sapiens) (UniProt P78540); assay: in vitro enzyme assay to detect the production of urea directly proportional to the activity of Arginase II; type: functional; conditions: 33.3 µM; further: in the data most compounds retested in dose-response had high values
T2 sequence (whole entry): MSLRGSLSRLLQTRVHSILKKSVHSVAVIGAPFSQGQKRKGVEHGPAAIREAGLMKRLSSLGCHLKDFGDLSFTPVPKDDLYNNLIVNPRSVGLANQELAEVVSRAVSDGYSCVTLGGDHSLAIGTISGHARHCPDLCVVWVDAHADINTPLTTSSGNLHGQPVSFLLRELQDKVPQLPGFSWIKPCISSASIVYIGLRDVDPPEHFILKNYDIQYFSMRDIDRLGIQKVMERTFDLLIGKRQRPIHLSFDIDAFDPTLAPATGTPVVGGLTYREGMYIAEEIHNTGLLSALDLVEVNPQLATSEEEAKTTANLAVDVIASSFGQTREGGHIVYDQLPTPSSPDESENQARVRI

[7] = molecular target: T3, Proteasome subunit beta (Trypanosoma cruzi) (UniProt O96673); assay: Trypanosoma cruzi proteasome chymotrypsin-like activity (TcProtChymo) assay.; further: in the data most compounds retested in dose-response had high values; type: functional; conditions: 9.37 µM
T3 sequence (whole entry): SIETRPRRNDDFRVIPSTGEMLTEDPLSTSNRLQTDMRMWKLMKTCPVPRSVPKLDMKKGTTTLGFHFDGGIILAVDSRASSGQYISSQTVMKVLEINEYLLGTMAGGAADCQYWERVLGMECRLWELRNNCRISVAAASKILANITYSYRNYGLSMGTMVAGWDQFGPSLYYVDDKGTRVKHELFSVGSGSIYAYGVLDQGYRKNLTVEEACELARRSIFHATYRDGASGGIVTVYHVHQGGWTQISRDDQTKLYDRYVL

[8] = species: Homo sapiens; assay: To identify inhibition of the IFN signalling (Jak-Stat) pathway via expression of an eGFP reporter gene under the control of an IFN-stimulated response element (ISRE) containing MxA promoter.; type: functional; conditions: 30 µM
[9] = molecular target: T4, Tyrosyl-tRNA synthetase, putative (Trypanosoma cruzi (strain CL Brener)) (UniProt Q4DSP6); assay: Trypanosoma cruzi tyrosyl tRNA synthetase (TcYRS) _High Tyrosine SOP; type: functional; conditions: 30 µM; further: in the data most compounds retested in dose-response had high values
T4 sequence (whole entry): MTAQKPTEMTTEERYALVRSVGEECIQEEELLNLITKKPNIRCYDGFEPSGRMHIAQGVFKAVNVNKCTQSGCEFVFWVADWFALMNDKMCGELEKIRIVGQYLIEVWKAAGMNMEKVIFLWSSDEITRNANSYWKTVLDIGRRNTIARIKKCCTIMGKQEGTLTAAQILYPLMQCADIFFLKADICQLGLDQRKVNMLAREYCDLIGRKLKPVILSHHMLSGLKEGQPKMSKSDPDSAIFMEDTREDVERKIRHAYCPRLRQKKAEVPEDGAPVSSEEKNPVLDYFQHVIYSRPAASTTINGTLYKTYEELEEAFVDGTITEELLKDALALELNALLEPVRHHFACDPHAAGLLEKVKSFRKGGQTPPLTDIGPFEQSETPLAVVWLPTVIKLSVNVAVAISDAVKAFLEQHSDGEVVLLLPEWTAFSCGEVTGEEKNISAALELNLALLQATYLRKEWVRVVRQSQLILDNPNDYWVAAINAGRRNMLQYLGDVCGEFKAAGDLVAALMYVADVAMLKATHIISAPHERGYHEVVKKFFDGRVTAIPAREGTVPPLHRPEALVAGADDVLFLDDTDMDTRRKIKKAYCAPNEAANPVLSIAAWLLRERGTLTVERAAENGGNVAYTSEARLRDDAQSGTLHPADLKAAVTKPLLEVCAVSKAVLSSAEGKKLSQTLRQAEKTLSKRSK

[10] = molecular target: T4, Tyrosyl-tRNA synthetase, putative (Trypanosoma cruzi (strain CL Brener)); assay: Trypanosoma cruzi tyrosyl tRNA synthetase (TcYRS) SOP; type: functional; conditions: 30 µM
[11] = molecular target: Chromo domain-containing protein 1 (Saccharomyces cerevisiae (strain ATCC 204508 / S288c) (Baker's yeast)) (UniProt P32657); assay: ScCHD-1 Enzyme Inhibition Assay; type: functional; conditions: 30 µM; further: in the data most compounds retested in dose-response had high values
Chain of Chromo domain-containing protein 1 (Saccharomyces cerevisiae (strain ATCC 204508 / S288c) (Baker's yeast)) (P32657 whole entry, the tested form may be a part): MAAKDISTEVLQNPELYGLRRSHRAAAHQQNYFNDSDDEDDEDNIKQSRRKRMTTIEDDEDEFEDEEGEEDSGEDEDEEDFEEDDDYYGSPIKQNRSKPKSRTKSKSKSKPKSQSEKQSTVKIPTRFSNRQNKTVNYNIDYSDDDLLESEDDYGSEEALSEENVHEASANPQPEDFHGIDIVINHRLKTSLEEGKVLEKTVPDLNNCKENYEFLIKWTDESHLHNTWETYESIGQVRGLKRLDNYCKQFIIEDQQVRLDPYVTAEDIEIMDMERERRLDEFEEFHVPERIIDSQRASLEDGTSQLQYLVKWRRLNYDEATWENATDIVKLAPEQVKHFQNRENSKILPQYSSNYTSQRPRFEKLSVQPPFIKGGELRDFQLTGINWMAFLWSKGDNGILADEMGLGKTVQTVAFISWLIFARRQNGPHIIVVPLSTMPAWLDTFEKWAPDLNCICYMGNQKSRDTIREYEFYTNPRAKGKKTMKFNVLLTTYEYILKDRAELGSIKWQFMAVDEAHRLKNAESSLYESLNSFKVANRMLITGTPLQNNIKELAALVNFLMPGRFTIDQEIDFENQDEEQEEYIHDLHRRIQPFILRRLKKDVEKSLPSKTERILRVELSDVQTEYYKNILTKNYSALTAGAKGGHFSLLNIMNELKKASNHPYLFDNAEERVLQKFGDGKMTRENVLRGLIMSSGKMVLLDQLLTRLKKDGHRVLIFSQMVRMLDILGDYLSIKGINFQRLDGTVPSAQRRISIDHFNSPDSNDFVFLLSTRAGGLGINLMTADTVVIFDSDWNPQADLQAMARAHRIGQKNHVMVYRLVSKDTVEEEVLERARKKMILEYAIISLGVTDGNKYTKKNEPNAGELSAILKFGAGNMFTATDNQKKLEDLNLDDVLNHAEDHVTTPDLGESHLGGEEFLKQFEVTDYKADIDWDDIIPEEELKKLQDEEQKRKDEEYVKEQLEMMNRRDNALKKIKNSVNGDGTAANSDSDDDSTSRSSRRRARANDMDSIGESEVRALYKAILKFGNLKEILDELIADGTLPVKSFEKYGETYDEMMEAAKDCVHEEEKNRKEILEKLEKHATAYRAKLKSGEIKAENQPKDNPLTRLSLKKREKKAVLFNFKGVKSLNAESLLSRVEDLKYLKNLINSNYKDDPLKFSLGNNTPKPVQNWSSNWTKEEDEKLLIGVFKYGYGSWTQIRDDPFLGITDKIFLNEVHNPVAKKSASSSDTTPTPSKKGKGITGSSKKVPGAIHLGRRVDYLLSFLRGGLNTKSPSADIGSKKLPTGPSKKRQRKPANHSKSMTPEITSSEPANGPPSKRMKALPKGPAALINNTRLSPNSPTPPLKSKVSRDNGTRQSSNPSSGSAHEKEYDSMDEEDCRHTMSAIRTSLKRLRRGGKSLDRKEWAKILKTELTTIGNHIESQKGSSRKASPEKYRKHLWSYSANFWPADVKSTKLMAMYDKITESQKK

## CCn1cnnc1C1CCN(C(=O)c2cccc3c2ccn3C)CC1
[1]
  Percent Effect: -5.72%
[2]
  Percent Effect: 18.2%
[3]
  Percent Effect: -2.51%
[4]
  Percent Effect: 0.647%
[5]
  Percent Effect: 3.37%
[6]
  Percent Effect: -4.63%
[7]
  Percent Effect: 7.43%
[8]
  Percent Effect: -1.75%
[9]
  Percent Effect: 7.77%
[10]
  Percent Effect: 24.4%
[11]
  Percent Effect: -13.2%

## O=C(CCCc1cn[nH]c1)N1CCOCC(O)C1 (stereo not given)
[1]
  Percent Effect: -5.63%
[2]
  Percent Effect: 0%
[3]
  Percent Effect: -4.88%
[4]
  Percent Effect: -7.04%
[5]
  Percent Effect: 0%
[6]
  Percent Effect: -0.455%
[7]
  Percent Effect: 5.86%
[8]
  Percent Effect: -11.9%
[9]
  Percent Effect: 5.38%
[10]
  Percent Effect: 10%
[11]
  Percent Effect: -3.63%

## CC(=O)N1CCN(C(=O)CCCc2nc(C(C)C)no2)CC1
[1]
  Percent Effect: -1.74%
[2]
  Percent Effect: 15.2%
[3]
  Percent Effect: 2.62%
[4]
  Percent Effect: -11.8%
[5]
  Percent Effect: -10.1%
[6]
  Percent Effect: 4.56%
[7]
  Percent Effect: 8.44%
[8]
  Percent Effect: 37.4%
[9]
  Percent Effect: -0.493%
[10]
  Percent Effect: -1.27%
[11]
  Percent Effect: -5.47%

## Cc1nc(-c2ccco2)ccc1C(=O)N1CCCC1Cn1cccn1 (stereo not given)
[1]
  Percent Effect: -2.79%
[2]
  Percent Effect: 1.27%
[3]
  Percent Effect: 3.11%
[4]
  Percent Effect: 2.49%
[5]
  Percent Effect: -0.513%
[6]
  Percent Effect: 3.66%
[7]
  Percent Effect: 13.4%
[8]
  Percent Effect: 7.74%
[9]
  Percent Effect: 4.17%
[10]
  Percent Effect: 0%
[11]
  Percent Effect: -8.65%

## Cc1ccc(-c2cc(CNC(=O)N3CCOC(C)C3)on2)cc1 (stereo not given)
[1]
  Percent Effect: 0.724%
[2]
  Percent Effect: 8.11%
[3]
  Percent Effect: 7.2%
[4]
  Percent Effect: -10.1%
[5]
  Percent Effect: -4.92%
[6]
  Percent Effect: 3.88%
[7]
  Percent Effect: 7.54%
[8]
  Percent Effect: 20.6%
[9]
  Percent Effect: 6.93%
[10]
  Percent Effect: 13.4%
[11]
  Percent Effect: -5.48%

## Cc1ccc2c(n1)N(CCn1cccn1)CCN(C(=O)CC1CC1)C2
[1]
  Percent Effect: -3.68%
[2]
  Percent Effect: 5.41%
[3]
  Percent Effect: -9.57%
[4]
  Percent Effect: 3.09%
[5]
  Percent Effect: -4.4%
[6]
  Percent Effect: 1.74%
[7]
  Percent Effect: 10.6%
[8]
  Percent Effect: 10.3%
[9]
  Percent Effect: -5.38%
[10]
  Percent Effect: 11.1%
[11]
  Percent Effect: -7.62%

## CCCNC(=O)c1sccc1N(C)S(=O)(=O)c1ccc(Cl)cc1
[1]
  Percent Effect: 1.13%
[2]
  Percent Effect: 7.89%
[3]
  Percent Effect: -1.42%
[4]
  Percent Effect: -7.73%
[5]
  Percent Effect: -8.67%
[6]
  Percent Effect: 9.47%
[7]
  Percent Effect: 13.3%
[8]
  Percent Effect: 38.4%
[9]
  Percent Effect: -4.25%
[10]
  Percent Effect: -2.6%
[11]
  Percent Effect: -1.51%

## O=C(CCOCc1ccccc1)N1CCCC1c1noc(C2CC2)n1 (stereo not given)
[1]
  Percent Effect: -0.0528%
[2]
  Percent Effect: 21.6%
[3]
  Percent Effect: -9.42%
[4]
  Percent Effect: 3.05%
[5]
  Percent Effect: 1.23%
[6]
  Percent Effect: -10.4%
[7]
  Percent Effect: 5.22%
[8]
  Percent Effect: 4.41%
[9]
  Percent Effect: -23.1%
[10]
  Percent Effect: 25.9%
[11]
  Percent Effect: -10%

## CC(=O)N(Cc1noc(C)n1)C1CCN(Cc2ccccc2C#N)C1 (stereo not given)
[1]
  Percent Effect: -1.89%
[2]
  Percent Effect: 3.8%
[3]
  Percent Effect: 1.41%
[4]
  Percent Effect: 1.68%
[5]
  Percent Effect: 1.74%
[6]
  Percent Effect: 5.38%
[7]
  Percent Effect: 6.17%
[8]
  Percent Effect: -5.16%
[9]
  Percent Effect: 0%
[10]
  Percent Effect: 5.06%
[11]
  Percent Effect: 0.362%

## O=C(Nc1cccc(OCc2cccc(F)c2)c1)C1COCCO1 (stereo not given)
[1]
  Percent Effect: -6.19%
[2]
  Percent Effect: -8%
[3]
  Percent Effect: 0.056%
[4]
  Percent Effect: 1.36%
[5]
  Percent Effect: -3.41%
[6]
  Percent Effect: -0.521%
[7]
  Percent Effect: 13.2%
[8]
  Percent Effect: 28%
[9]
  Percent Effect: -8.2%
[10]
  Percent Effect: -11.1%
[11]
  Percent Effect: -6.84%
